Data on five compounds can be found in PubChem BioAssay AID504634 (The Scripps Research Institute Molecular Screening Center, 2011).

Hit rate of the full screen: of about 340,000 compounds, about 280 (0.082%) were called active. This is one part of a sample in which actives are shown more often than they occur. Rule as the data show it: active = inhibition mostly above about 23% (no sharp cut-off); inactive = mostly below about 18%.

5-hydroxytryptamine receptor 5A (Homo sapiens), sequence (P47898 whole entry, looked up): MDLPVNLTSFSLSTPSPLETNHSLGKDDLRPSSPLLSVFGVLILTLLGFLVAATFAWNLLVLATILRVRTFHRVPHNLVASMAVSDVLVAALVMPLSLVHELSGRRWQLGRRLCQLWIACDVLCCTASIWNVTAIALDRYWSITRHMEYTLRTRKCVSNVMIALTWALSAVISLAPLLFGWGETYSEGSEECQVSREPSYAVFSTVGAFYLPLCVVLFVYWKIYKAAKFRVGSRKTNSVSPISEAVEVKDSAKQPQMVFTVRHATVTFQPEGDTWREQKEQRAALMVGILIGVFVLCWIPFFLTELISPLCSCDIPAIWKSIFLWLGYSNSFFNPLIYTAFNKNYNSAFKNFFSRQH

This test concerns the target 5-hydroxytryptamine receptor 5A (Homo sapiens) (UniProt P47898). Nature of the test: HTR5A inverse agonists in luminescence cell assay, primary screen, counter-screen for OPRM1-OPRD1 heterodimer inverse agonist project, full-deck HTS (AID 504634).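 Also: 0% = cells with DMSO and 100% = no-cell wells with DMSO.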 Particulars: HTR5A cell line, inverse agonism, at 9.3 µM, stronger effect = higher value. For orientation: The purpose of a counterscreen is to sort out artefacts and off-target activity.
Consider `CC(=O)OC1C2(CC3N4C(=O)C5(CO)SSC4(CC31O)C(=O)N5C)OC(C)C(C)(C)C2=O` (stereo not given), for which the inhibition (as a rule, the relative decrease from the control value, in per cent) is 97.6% (active). The same measure for `COC1C(O)C(C)OC(OC2CCC3(C=O)C(CCC4C3CCC3(C)C(C5=CC(=O)OC5)CCC43O)C2)C1O` (stereo not given): -11% (inactive). For the compound `COC(=O)C1=C(c2cc3ccccc3s2)C[C@@H]2CC[C@H]1N2C(=O)NC(C)C`, the inhibition was 5.09% (inactive). The same measure for `c1ccc(C2NCc3ccccc3-n3cccc32)cc1` (stereo not given): -5.59% (inactive). The same measure for `C[C@]12CCC3C(CC[C@H]4[C@H](O)[C@H](O)CC[C@]34C)C1CC[C@@H]2O` (stereo not given in full): -10.8% (inactive).
